Test results from PubChem BioAssay (Tox21).
Several values for one entry are separate records, joined by “and”; a condition that tells them apart may be missing. Equal values may be shown once. Records with an inconclusive call do not appear. Entries that show only a call come without a potency. Where a structure was tested more than once in an assay, its records may differ in their call. Activity calls are given as the source filed them. Calls follow the shape of the dose curve; as a rule, active = well fitted inhibition curve with a large enough effect in the repeat runs; inconclusive = weak or mixed curves; inactive = no such curve, though single readings can be large or run the other way.

Target: Aromatase (Homo sapiens) (UniProt P11511)
Sequence (P11511 whole entry, looked up): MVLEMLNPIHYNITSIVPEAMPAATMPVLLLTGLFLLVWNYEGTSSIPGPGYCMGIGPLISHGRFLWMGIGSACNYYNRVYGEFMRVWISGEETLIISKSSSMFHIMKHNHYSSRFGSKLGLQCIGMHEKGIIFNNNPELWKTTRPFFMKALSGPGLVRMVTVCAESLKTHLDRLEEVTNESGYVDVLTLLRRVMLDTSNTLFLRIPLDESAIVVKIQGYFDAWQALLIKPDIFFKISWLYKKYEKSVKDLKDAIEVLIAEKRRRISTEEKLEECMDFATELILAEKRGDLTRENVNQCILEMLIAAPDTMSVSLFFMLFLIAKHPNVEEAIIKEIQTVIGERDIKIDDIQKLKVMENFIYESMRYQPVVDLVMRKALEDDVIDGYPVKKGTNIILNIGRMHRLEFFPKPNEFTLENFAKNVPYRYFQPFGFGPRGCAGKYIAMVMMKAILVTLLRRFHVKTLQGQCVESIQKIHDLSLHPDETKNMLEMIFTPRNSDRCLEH
Test: qHTS assay to identify aromatase inhibitors (AID 743083); also: nearly all actives have a fitted effect of over 55% in size
Conditions: MCF-7 aro ERE, testosterone-driven ERE luciferase, 24 h; series mostly up to 70.3 µM
Potency is read from the fitted curve at half-maximal effect.

SMILES | Potency
CCCCCCOC(C)=O | inactive
O=S(=O)(O)c1cc(S(=O)(=O)O)c2c(N=Nc3ccccc3)c(O)ccc2c1 | inactive
Clc1ccc(Cl)c(Cl)c1Cl | inactive
COC(=O)Nc1nc2ccc(Sc3ccccc3)cc2[nH]1 | inactive
CN(C)c1cccc(O)c1 | inactive
CC1=CC[C@H]2C[C@@H]1C2(C)C | inactive
COC(=O)c1ccc(C(=O)OC)cc1 | inactive
O=[N+]([O-])C(CO)(CO)CO | inactive
CC(C)(C)C1CCC(O)CC1 (stereo not given) | inactive
O=C(c1ccc(O)cc1)c1ccc(O)cc1O | inactive
c1ccc2[nH]cnc2c1 | inactive
O=C1CCCCC1 | inactive
C=C1CC[C@H](O)CC1=C/C=C1\CCC[C@]2(C)[C@@H]([C@H](C)/C=C/[C@H](C)C(C)C)CC[C@@H]12 | inactive and 61.1 µM (active)
CCOC(=O)[C@H](CCc1ccccc1)N[C@@H](C)C(=O)N1Cc2ccccc2C[C@H]1C(=O)O | inactive
CC#C[C@]1(O)CC[C@H]2[C@@H]3CCC4=CC(=O)CCC4=C3[C@@H](c3ccc(N(C)C)cc3)C[C@@]21C | 11.9 µM (active) and 30.6 µM (active)
C=C(C)C(=O)OCCC[Si](OC)(OC)OC | inactive
CCCCOCCOCCOC(=O)CCCCC(=O)OCCOCCOCCCC | inactive
CCCCCCCCCCCCN | 61.1 µM (active)

SMILES | Potency
CCCCC(CC)COC(C)=O (stereo not given) | inactive
O=C(Cl)c1c(Cl)c(Cl)c(C(=O)Cl)c(Cl)c1Cl | inactive
O=C(Oc1ccccc1)c1ccc(O)cc1 | inactive
O=[N+]([O-])c1cccc(Cl)c1 | inactive
O=c1c(-c2ccc(O)cc2)coc2cc(O)ccc12 | inactive
Cc1cc(O)cc(C)c1Cl | inactive
Cc1cc(O)c2c(c1)C(=O)c1cc(O)cc(O)c1C2=O | 23.8 µM (active) and 54.5 µM (active)
CC1COc2ccccc2N1C(=O)C(Cl)Cl (stereo not given) | 61 µM (active) and inactive
CCC(=O)O | inactive
CC(=O)CCc1ccccc1 | inactive
O=S(=O)(Oc1ccc(Cl)cc1Cl)c1ccccc1 | inactive
Cc1ccc(N)c(S(=O)(=O)O)c1 | inactive
NC(=O)NNc1ccccc1 | inactive
CCCCC/C=C\C/C=C\CCCCCCCC(=O)OC | inactive
CCOC(=O)/C=C\C(=O)OCC | inactive
CC1=C(CC(=O)O)c2cc(F)ccc2/C1=C\c1ccc(S(C)=O)cc1 (stereo not given) | inactive
CC(C)NCC(O)COc1cccc2ccccc12 (stereo not given) | inactive
